PrPC TRFRET = cell surface PrPC inhibition, primary TR-FRET screen. P04156. TR-FRET read-out. inhibition, % at 13.8 µM. hit rate 0.43% among 370,000; in the data active means inhibition above about 24%; further: 0% = median of the test wells and 100% = reference compound wells
GDH-TPI counter-1 = inhibits GDH-TPI coupling enzymes, artifact for Mtb FBA screen; GDH-TPI coupled enzyme counterscreen, NADH absorbance; inhibition, % at 4.8 µM; hit rate 1.2% among 360,000; in the data active means inhibition above about 30%;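 further: 0% = DMSO wells and 100% = wells lacking the enzyme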
Mtb FBA inh = inhibits M. tuberculosis FBA enzyme. inhibition, % at 1 µM. P9WQA3. purified M. tuberculosis FBA, fluorescence read-out. AID 588726. hit rate 2.3% among 360,000;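 further: 0% = vehicle and 100% = reference inhibitor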
Target sequence (P9WQA3 whole entry, looked up): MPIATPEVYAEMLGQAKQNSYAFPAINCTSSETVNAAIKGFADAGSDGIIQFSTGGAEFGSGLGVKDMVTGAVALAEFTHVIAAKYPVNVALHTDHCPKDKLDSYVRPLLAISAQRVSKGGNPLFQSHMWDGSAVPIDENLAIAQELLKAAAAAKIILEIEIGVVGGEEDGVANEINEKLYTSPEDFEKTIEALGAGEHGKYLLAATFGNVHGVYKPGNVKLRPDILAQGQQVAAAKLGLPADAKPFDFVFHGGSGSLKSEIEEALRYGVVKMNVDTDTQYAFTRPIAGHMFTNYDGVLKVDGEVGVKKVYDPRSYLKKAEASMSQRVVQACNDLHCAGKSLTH
Y pestis TopoI = blocks Yersinia pestis topoisomerase I activity | Y. pestis Topo-I cleavage product accumulation, plate reader | activity, % at 10 µM | hit rate 0.064% among 360,000 | AID 504884; in the data active means activity above about 50%, passing the limit was not always enough
Mtb hypoxia rep = inhibitors of hypoxia-regulated fluorescent reporter in Mycobacterium tuberculosis | M. tuberculosis hypoxia-regulated fluorescent reporter, fluorescence | fluorescence inhibition, % (no concentration beside the values) | hit rate 0.1% among 300,000 | AID 1159583; in the data active means fluorescence inhibition mostly above about 23%, no sharp cut-off; inactive means mostly below about 17%
PrP 5UTR inh = inhibition of PrP 5' UTR reporter expression. cell-based PrP 5' UTR mRNA reporter, plate reader. inhibition, % (concentration not given with the values). hit rate 0.35% among 340,000. AID 488862; in the data active means inhibition above about 52%; further: 0 = median of the neutral control wells
Mtb FBA inh conf = Mtb FBA inhibition, confirmed. shares compounds with Mtb FBA inh. purified M. tuberculosis FBA, fluorescence read-out. inhibition, % at 1 µM. hit rate 78% among 5,600;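 further: 0% = vehicle wells and 100% = reference inhibitor wells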
GDH-TPI counter-2 = inhibits GDH-TPI coupling enzymes, flagging Mtb FBA hits | shares compounds with Mtb FBA inh | GDH-TPI coupled enzyme counterscreen, fluorescence | inhibition, % at 1 µM | hit rate 81% among 5,600; in the data active means inhibition above about 10%
* marks the source's active call; other numbers are inactive results; . = no result given; + = active, no number. An excerpt weighted towards active compounds, which were near 3.8% of everything screened. Unless noted, no stated cut-off is given here; in the data, active means inhibition above about 27%; inactive means the rest.

SMILES | PrPC TRFRET | GDH-TPI counter-1 | Mtb FBA inh | Y pestis TopoI | Mtb hypoxia rep | PrP 5UTR inh | Mtb FBA inh conf | GDH-TPI counter-2
Cc1cc(C=NNc2ccc([N+](=O)[O-])cn2)c(C)n1-c1ccccc1 | . | . | . | . | 2 | . | . | .
CC(C)(C)C(=O)OCC12CCC(O1)C1(C)C(=O)OCC21 (stereo unspecified) | -6 | 0 | 47* | 2 | 7 | -27 | -6 | -4
O=C(Nc1ccccc1SCC1CSc2nc3ccccc3c(=O)n21)c1cccc(Cl)c1 (stereo unspecified) | -10 | -1 | 59* | 33 | . | 7 | 85* | 79*
O=S(=O)(N=C(Sc1ccccc1)c1ccccc1)c1ccccc1 | . | . | . | . | 12 | . | . | .
c1csc(-c2cnc3ccccc3n2)c1 | -18 | 0 | 63* | 3 | 8 | -62 | -1 | -2
COC(=O)C1=C(c2ccc(F)cc2F)CC2CCC1N2C(=O)N1CCC(C)CC1 (stereo unspecified) | . | . | . | . | 5 | . | . | .
CCc1ccc(C2CC=C(C(=O)O)C(c3cccc(Cl)c3)N2S(=O)(=O)c2ccc(C)cc2)cc1 (stereo unspecified) | . | . | . | . | -4 | . | . | .
O=[N+]([O-])c1ccc(Oc2ccc(/C=N/O)cc2)nc1 | -31 | 6 | 3 | 12 | . | -11 | . | .
Cc1cccc2[nH]c3c(N4CCC5(CC4)OCCO5)ncnc3c12 | 15 | 31* | 41* | -3 | 3 | -43 | 68* | 52*
CCCn1nc2cc(C(=O)NC3CCCc4ccccc43)ccc2c1OCC (stereo unspecified) | 9 | -8 | 56* | 43 | 7 | -16 | 137* | 99*
COC(=O)N1CC=CC(c2ccc(OC)cc2)N(Cc2ccc(F)cc2)C(=O)C1 (stereo unspecified) | . | . | . | . | 19 | . | . | .
CC(=NNC(=O)Cc1ccccc1Cl)c1cccnc1 | . | . | . | . | 11 | . | . | .
COc1ccc(NC=C(C2OC(=O)c3ccccc32)[N+](=O)[O-])cc1 (stereo unspecified) | . | . | . | . | 4 | . | . | .
C=CCOC(=O)C1=CC(c2ccc(Br)cc2)CC(OCc2ccc(CO)cc2)O1 (stereo unspecified) | . | . | . | . | 5 | . | . | .
Cc1ccc(S(=O)(=O)Nc2ccccc2C(=O)N2CCOCC2)cc1 | -7 | -3 | 6 | -6 | -7 | -2 | . | .
CCCOc1ccc2oc(=O)c3c(c2c1)CCCN3C(=O)CN1CCN(c2ncccn2)CC1 | 5 | 6 | 6 | -1 | . | 16 | . | .
CC1(C(=O)NN=Cc2ccccc2)CC1(Cl)Cl (stereo unspecified) | . | . | . | . | 11 | . | . | .
Cc1cc(N2CCOCC2)nc2ccc(NC(=O)CCC(=O)N3CCC4(CC3)OCCO4)cc12 | 2 | 11 | 58* | 8 | 1 | -30 | + | +
COc1ccc2oc(=O)c(-c3nc4ccccc4o3)cc2c1 | -3 | 20 | 27 | 0 | 15 | -71 | . | .
O=C(NCc1ccccc1)c1ccc(Cl)cc1 | 7 | . | . | . | . | . | . | .
Cc1ccc(-c2csc(NC(=O)CN3CC(C)OC(C)C3)n2)cc1 (stereo unspecified) | 7 | -2 | 42* | 31 | 7 | -4 | 88* | 67*
S=C1NCC(Cc2cccc3ccccc23)N1CC1CCCCC1 (stereo unspecified) | . | . | . | . | -1 | . | . | .
CCOC(=O)c1cc2cc(OC)ccc2[nH]1 | 6 | 5 | 41* | -4 | . | -95 | 45* | 42*
Cc1cc(=O)oc2cc(NC(=O)CN3C(=O)NC(C)(c4ccccc4)C3=O)ccc12 (stereo unspecified) | -5 | 11 | 61* | 7 | 1 | -28 | 137* | 103*
CCc1cc(=O)n2[nH]c(-c3ccccc3)c(-c3ccccc3)c2n1 | -4 | 12 | 34* | -3 | 7 | 0 | 150* | 111*
SMILES | PrPC TRFRET | GDH-TPI counter-1 | Mtb FBA inh | Y pestis TopoI | Mtb hypoxia rep | PrP 5UTR inh | Mtb FBA inh conf | GDH-TPI counter-2
Cc1cc(N2CCCCC2)nc2ccc(NC(=O)CCC(=O)NCCC(C)C)cc12 | -3 | 2 | 54* | 4 | 4 | -33 | -5 | -4
COc1ccc(C2C3C(=O)N(C(C)(C)C)C(=O)C3[C@]3(Cc4ccc(Cl)cc4)C(=O)N(c4cccc(C)c4)C(=O)N23)cc1 (stereo partly specified) | . | . | . | . | -3 | . | . | .
COc1ccc(C2Nc3ccccc3C(=O)N2Cc2ccccc2)cc1CN1CCOCC1 (stereo unspecified) | -9 | 5 | 97* | 12 | 4 | 3 | 58* | 50*
O=c1cc(CCl)[nH]c2nc3ccccc3n12 | -5 | 21 | 47* | -3 | 3 | -8 | 169* | 112*
Nc1c(C(=O)OCc2ccccc2)c2nc3ccccc3nc2n1Cc1cccs1 | 6 | 9 | 51* | 0 | -7 | -31 | 168* | 150*
C=CCOc1ccccc1C=Nn1nnnc1N | . | . | . | . | 16 | . | . | .
CC(=O)Oc1ccc(C=NNS(=O)(=O)c2ccc(C)cc2)c(OC(C)=O)c1 | . | . | . | . | -4 | . | . | .

Screening results: PubChem BioAssay, several laboratories
